In PubChem BioAssay (NCATS) one finds Potency data, which are given here for eleven compounds.

Activity calls are given as the source filed them. Where a call stands in place of a potency, no number is given. Calls follow the shape of the dose curve; as a rule, active = well fitted inhibition curve with a large enough effect; inconclusive = small, poorly fitted or top-dose-only effect; inactive = flat fitted curve, though single readings scatter.

This test concerns Nanoluciferase (engineered Oplophorus gracilirostris luciferase). The test is described as follows: Primary Nanoluciferase (NLuc) qHTS assay for identification of artifact compounds. (AID 1845222). To be noted: NLuc-conditioned medium, Nano-Glo luminescence, 5 min; series mostly up to 54.1 µM. An outline of the steps:
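Concentration-response data were obtained by luminescence after 5 min with Nano-Glo substrate at 1:100. The enzyme was diluted S16 NLuc-expressing cell medium, preincubated with compound for 15 min at RT. Curves were fitted with a 4-parameter Hill model.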
In general terms: Quantitative high-throughput screening tests each substance at several concentrations.
As to `C=C(C(=O)O)[C@@H]1CC[C@H](C)[C@@H]2CC(=O)C(C)=C2C1`, the Potency result is “inactive”.
`COc1ccc(/C=C/C(=O)N2CCCC2)cc1`: the Potency result is “inactive”.
In the case of `COc1cc(/C=C/C(=O)OCC2OC(OC3(CO)OC(CO)C(O)C3O)C(O)C(O)C2O)ccc1O` (stereo unspecified), the Potency result was “inactive”.
With `C=CC1(C)C=C2CC[C@H]3[C@@](C)(C(=O)O)CCC[C@]3(C)C2CC1` (stereo partly specified), the Potency entry is “inactive”.
For the compound `COc1cc(/C=C/C(=O)OC[C@H]2O[C@@H](OC3OC=C(C(=O)O)C4C(O)CC(C)(O)C34)[C@H](O)[C@@H](O)[C@@H]2O)cc(OC)c1O` (stereo partly specified), the Potency entry is “inactive”.
As for `CC(CC(C)O[C@@H]1O[C@H](CO)[C@@H](O)[C@H](O)[C@H]1O)OC(=O)/C=C/c1ccc(O)cc1` (stereo partly specified), the entry is “inactive”; as for `CCCCS(=O)(=O)NC(Cc1ccc(OCCCCC2CCNCC2)cc1)C(=O)O` (stereo unspecified), “inactive”; as for `CC(=O)OC[C@]12[C@H](OC(C)=O)[C@H](OC(=O)c3ccccc3)[C@@H]3[C@@H](OC(C)=O)[C@]1(OC3(C)C)[C@H](C)C[C@H](OC(=O)c1ccccc1)[C@@H]2OC(=O)c1ccccc1`, “inactive”.
As for `COc1cc(/C=C/C(=O)O)ccc1O[C@@H]1O[C@H](CO)[C@@H](O)[C@H](O)[C@H]1O[C@@H]1OC[C@](O)(CO)[C@H]1O`, the entry is “inactive”; as for `CC(=O)N[C@H]1[C@H](O[C@H]2CC[C@]3(C)C4CC=C5[C@@H]6CC(C)(C)CC[C@]6(C(=O)O)[C@H](O)C[C@@]5(C)[C@]4(C)CC[C@H]3C2(C)C)O[C@H](CO)[C@@H](O)[C@@H]1O` (stereo partly specified), “inactive”; as for `Cc1ccc(-c2c(-c3nn(C)c4ncnc(N5CCC(N6CCCCC6)C5)c34)cnn2C)cc1` (stereo unspecified), “inactive”.
